Measured values as given in PubChem BioAssay (EPA / NIEHS).
Inconclusive results are not listed. The source made the active and inactive calls. Rule for the calls, unless noted: active = hit-call score of the fitted dose curve at least 0.9, where 1 is the maximum; inactive = score below 0.9.

Assays:
[1] = read-out: Interleukin-8 (IL8), CXCL8 (gene 3576); test: BSK_3C_IL8: BioMAP Diversity Plus: 3C Assay for Interleukin-8 (IL8) Biomarker Activity (AID 2283020); settings: primary human endothelial cells (HUVEC); actives raise or lower the signal
In short: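 Primary human umbilical vein endothelial cells (3C system) were exposed to test chemical for 24 h, then IL-8 was quantified by ELISA. Responses were fitted bidirectionally against DMSO vehicle as baseline.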

[2] = target: human Vitamin D Receptor (VDR), VDR (gene 7421) (UniProt P11473); test: ATG_VDR_TRANS: Attagene TRANS-FACTORIAL HepG2 Assay for human Vitamin D Receptor (VDR) (AID 2283022; active = hit-call score of the fitted dose curve at least 0.9, where 1 is the maximum)
In short: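 HepG2 cells were transiently transfected with GAL4-UAS reporter units and a chimeric VDR-Gal4 construct, then dosed for 24 hours. Reporter mRNA was quantified by RT-PCR, fluorescent labeling, HpaI digestion and capillary electrophoresis; gain of signal analysed vs DMSO.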

[3] = BSK_3C_SRB: Viability Assessment in the BioMAP Diversity Plus: 3C Assay (AID 2283023); settings: primary human endothelial cells (HUVEC);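 note: fitted both ways against DMSO so a hit may be signal rise or drop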
In short: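 Human umbilical vein endothelial cells in the 3C system, treated 24 h. Total protein measured by 0.1% sulforhodamine B staining after 10% TCA fixation, read at 560 nm; bidirectional fit versus DMSO.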

[4] = read-out: Matrix Metallopeptidase 1 (MMP1), MMP1 (gene 4312); test: BSK_BE3C_MMP1: BioMAP Diversity Plus: BE3C Assay for Matrix Metallopeptidase 1 (MMP1) Biomarker Activity (AID 2283024); settings: primary human bronchial epithelial cells; actives raise or lower the signal
In short: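 Primary human bronchial epithelial cells were dosed with test chemicals, and MMP1 levels were measured by ELISA 24 h later. Data were fitted bidirectionally against DMSO as the negative control and activity baseline.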

[5] = BSK_3C_Vis: BioMAP Diversity Plus: 3C Assay for Morphology Visualization (AID 2283025); settings: primary human endothelial cells (HUVEC);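 note: fitted both ways so gain or loss versus DMSO counts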
In short: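 Human umbilical vein endothelial cells in the 3C system were imaged by light microscopy 24 h after chemical dosing to record cell morphology. Activity was fitted bidirectionally against DMSO as negative control and baseline; the endpoint serves as a background control.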

[6] = read-out: Pselectin, SELP (gene 6403); test: BSK_4H_Pselectin: BioMAP Diversity Plus: 4H Assay for Pselectin Biomarker Activity (AID 2283026); settings: primary human endothelial cells (HUVEC); actives raise or lower the signal
In short: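 Primary human umbilical vein endothelial cells were exposed to test chemical for 24 h, then cell-surface P-selectin was quantified by ELISA. Activity was fitted bidirectionally against DMSO as negative control and baseline.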

[7] = BSK_4H_SRB: Viability Assessment in the BioMAP Diversity Plus: 4H Assay (AID 2283027); settings: primary human endothelial cells (HUVEC);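 note: cells exposed to compound for 24 h before staining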;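 for AC50: curves fitted both ways versus DMSO so AC50 may be loss or gain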
In short: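 Human umbilical vein endothelial cells were dosed with chemical and, after 24 h, fixed with 10% TCA, stained with 0.1% sulforhodamine B, and read at 560 nm to give total protein as a cytotoxicity measure. Bidirectional fitting relative to DMSO control.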

[8] = BSK_BE3C_SRB: Viability Assessment in the BioMAP Diversity Plus: BE3C Assay (AID 2283028); settings: primary human bronchial epithelial cells;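 for AC50: fitted both ways so AC50 may mark signal gain or loss versus DMSO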
In short: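 Human bronchial epithelial primary cells in confluent culture, 24 h after chemical dosing; total protein by 0.1% SRB staining after 10% TCA fixation, read at 560 nm. Bidirectional fitting versus DMSO baseline.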

[9] = read-out: Thrombomodulin, THBD (gene 7056); test: BSK_3C_Thrombomodulin: BioMAP Diversity Plus: 3C Assay for Thrombomodulin Biomarker Activity (AID 2283029); settings: primary human endothelial cells (HUVEC); actives raise or lower the signal
In short: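 Primary human umbilical vein endothelial cells (3C system) were exposed to chemical for 24 h, then thrombomodulin levels were measured by ELISA. Activity was fitted bidirectionally against the DMSO negative control as baseline.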

[10] = read-out: Urokinase-type plasminogen activator receptor (uPAR), PLAUR (gene 5329); test: BSK_4H_uPAR: BioMAP Diversity Plus: 4H Assay for Urokinase-type plasminogen activator receptor (uPAR) Biomarker Activity (AID 2283030); settings: primary human endothelial cells (HUVEC); actives raise or lower the signal
In short: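 Human umbilical vein endothelial cells in the 4H system, 24 h after chemical dosing. Cell-surface uPAR measured by ELISA, fitted in both directions versus DMSO; cytotoxicity checked by SRB total protein in parallel cultures.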

[11] = read-out: Vascular endothelial growth factor receptor 2 (Homo sapiens) (UniProt P35968); test: BSK_4H_VEGFRII: BioMAP Diversity Plus: 4H Assay for Vascular endothelial growth factor receptor 2 (VEGFR2) Biomarker Activity (AID 2283031); settings: primary human endothelial cells (HUVEC); actives raise or lower the signal;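 for AC50: cell-surface VEGFR2 protein level quantified by ELISA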
In short: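 Primary human umbilical vein endothelial cells (4H system), 24 h exposure; cell-surface VEGFR2 measured by ELISA. Bidirectional fitting versus DMSO; cytotoxicity checked in parallel by SRB total-protein staining.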

[12] = read-out: Human Leukocyte Antigen - DR isotype (HLADR), HLA-DRA (gene 3122); test: BSK_BE3C_HLADR: BioMAP Diversity Plus: BE3C Assay for Human Leukocyte Antigen - DR isotype (HLADR) Biomarker Activity (AID 2283032); settings: primary human bronchial epithelial cells; actives raise or lower the signal
In short: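 Human primary bronchial epithelial cells in the BE3C system were exposed to chemicals for 24 h, after which HLA-DR levels were quantified by ELISA. Activity was fitted bidirectionally, gain or loss of signal, against DMSO as negative control and baseline.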

[13] = read-out: Vascular cell adhesion molecule 1 (VCAM1), VCAM1 (gene 7412); test: BSK_4H_VCAM1: BioMAP Diversity Plus: 4H Assay for Vascular cell adhesion molecule 1 (VCAM1) Biomarker Activity (AID 2283033); settings: primary human endothelial cells (HUVEC); actives raise or lower the signal
In short: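 Primary human umbilical vein endothelial cells were exposed to chemicals for 24 h, after which VCAM-1 was quantified by ELISA. Responses were fitted bidirectionally against DMSO as negative control and activity baseline.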

[14] = read-out: Interferon-gamma inducible Protein 10 (IP10), CXCL10 (gene 3627); test: BSK_BE3C_IP10: BioMAP Diversity Plus: BE3C Assay for Interferon-gamma inducible Protein 10 (IP10) Biomarker Activity (AID 2283034); settings: primary human bronchial epithelial cells; actives raise or lower the signal
In short: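 Human primary bronchial epithelial cells were exposed to chemicals for 24 hours, after which IP-10 levels were measured by ELISA. Data were fitted bidirectionally against DMSO, which served as the negative control and activity baseline.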

[15] = read-out: Monokine induced gamma interferon (MIG), CXCL9 (gene 4283); test: BSK_BE3C_MIG: BioMAP Diversity Plus: BE3C Assay for Monokine induced gamma interferon (MIG) Biomarker Activity (AID 2283035); settings: primary human bronchial epithelial cells; actives raise or lower the signal
In short: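 ELISA read-out of MIG in human lung bronchial epithelial primary cultures, 24 h post-dosing. Bidirectional curve fit vs DMSO baseline.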

[16] = read-out: Transforming growth factor beta 1 (TGFb1), TGFB1 (gene 7040); test: BSK_BE3C_TGFb1: BioMAP Diversity Plus: BE3C Assay for Transforming growth factor beta 1 (TGFb1) Biomarker Activity (AID 2283036); settings: primary human bronchial epithelial cells; actives raise or lower the signal
In short: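 Human primary bronchial epithelial cells (BE3C system) were dosed with chemical and TGF-b1 levels measured by ELISA at 24 h. Activity was fitted bidirectionally relative to DMSO negative control as baseline.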

[17] = read-out: Plasminogen activator inhibitor-1 (PAI1), SERPINE1 (gene 5054); test: BSK_BE3C_PAI1: BioMAP Diversity Plus: BE3C Assay for Plasminogen activator inhibitor-1 (PAI1) Biomarker Activity (AID 2283037); settings: primary human bronchial epithelial cells; actives raise or lower the signal
In short: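 Human primary bronchial epithelial cells were exposed to chemical for 24 h, then PAI-1 was quantified by ELISA. Activity was fitted bidirectionally relative to the DMSO negative control baseline.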

[18] = read-out: urokinase plasminogen activator (uPA), PLAU (gene 5328); test: BSK_BE3C_uPA: BioMAP Diversity Plus: BE3C Assay for urokinase plasminogen activator (uPA) Biomarker Activity (AID 2283038); settings: primary human bronchial epithelial cells; actives raise or lower the signal
In short: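 Primary human bronchial epithelial cells, uPA measured by ELISA 24 h after dosing. Bidirectional change relative to DMSO; cytotoxicity checked in parallel cultures by sulforhodamine B total-protein staining.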

[19] = read-out: Urokinase-type plasminogen activator receptor (uPAR), PLAUR (gene 5329); test: BSK_BE3C_uPAR: BioMAP Diversity Plus: BE3C Assay for Urokinase-type plasminogen activator receptor (uPAR) Biomarker Activity (AID 2283039); settings: primary human bronchial epithelial cells; actives raise or lower the signal
In short: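 Primary human bronchial epithelial cells were dosed with chemical and harvested 24 h later; uPAR was quantified by ELISA. Activity was fitted bidirectionally against DMSO as negative control and baseline.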

[20] = read-out: Monokine induced gamma interferon (MIG), CXCL9 (gene 4283); test: BSK_3C_MIG: BioMAP Diversity Plus: 3C Assay for Monokine induced gamma interferon (MIG) Biomarker Activity (AID 2283021); settings: primary human endothelial cells (HUVEC); actives raise or lower the signal
In short: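 Primary human umbilical vein endothelial cells in the 3C system were exposed to chemical for 24 h, after which MIG was quantified by ELISA. Activity was fitted bidirectionally against DMSO as negative control and baseline.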

Measured: AC50

Chain of human Vitamin D Receptor (VDR), VDR (gene 7421) (P11473 whole entry, looked up, the tested form may be a part): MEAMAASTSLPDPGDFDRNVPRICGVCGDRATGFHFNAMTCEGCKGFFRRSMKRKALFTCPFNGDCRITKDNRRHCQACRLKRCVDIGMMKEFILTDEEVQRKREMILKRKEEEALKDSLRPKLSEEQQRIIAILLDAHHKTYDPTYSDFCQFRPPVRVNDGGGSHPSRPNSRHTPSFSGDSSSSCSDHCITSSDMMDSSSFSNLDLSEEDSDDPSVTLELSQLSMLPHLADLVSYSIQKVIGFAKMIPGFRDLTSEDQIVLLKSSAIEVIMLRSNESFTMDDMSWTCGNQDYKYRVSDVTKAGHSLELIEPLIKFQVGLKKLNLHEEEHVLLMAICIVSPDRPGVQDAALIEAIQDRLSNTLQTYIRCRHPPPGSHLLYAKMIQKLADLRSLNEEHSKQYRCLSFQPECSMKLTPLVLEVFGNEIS

CCN(CC)CCNc1ccc(CNC=O)c2sc3ccc(OC)cc3c(=O)c12
active: [1] 16.4 µM | [2] 1.47 µM | [3] 17.7 µM | [4] 20 µM | [5] 14.4 µM | [6] 14.3 µM | [7] 25.4 µM | [10] 9.57 µM | [11] 20 µM | [12] 11 µM | [13] 30.7 µM | [14] 14.3 µM | [17] 1.61 µM | [18] 20 µM | [19] 12.9 µM
inactive: [8] | [9] | [15] | [16]

NC(=O)N1C(=O)C(C(=O)c2cc(Cl)cs2)c2cc(F)c(Cl)cc21 (stereo not drawn)
active: [3] 14 µM | [4] 2.77 µM | [5] 37.5 µM | [6] 11.4 µM | [7] 15.2 µM | [8] 9.99 µM | [10] 12.7 µM | [12] 2.85 µM | [13] 24.5 µM | [14] 6.63 µM | [15] 9.59 µM | [16] 2.88 µM | [17] 3.15 µM | [18] 6.91 µM | [19] 6.27 µM
inactive: [1] | [20] | [2] | [9] | [11]

Cc1cc(C)c(O)c(C)c1
not listed: [2]
inactive: all other assays above
